Each structure is given as a SMILES string. A structure can be active in one record and inactive in another. Calls of active or inactive are those of the source. The calls were made as follows: active = hit-call score of the fitted dose curve at least 0.9, where 1 is the maximum; inactive = score below 0.9.

The values below come from PubChem BioAssay (EPA / NIEHS).

The experiment is described as follows: APR_HepG2_CellLoss_24hr: Apredica 24-hour HepG2 Assay for Cell Loss (AID 2282908).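 As to AC50: fit in both directions so a hit may be cell loss or gain.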 As to conditions: high-content imaging. Here is the method: APR_HepG2_24hr is a cell-based, multiplexed-readout assay that uses HepG2, a human liver cell line, with measurements taken at 24 hours after chemical dosing in a 384-well plate.APR_HepG2_CellLoss_24hr is one of 10 assay component(s) measured or calculated from the APR_HepG2_24hr assay. It is designed to make measurements of cell number, a form of viability reporter, as detected with fluorescence intensity signals by HCS Fluorescent Imaging technology.Data from the assay component APR_HepG2_CellLoss_24hr was analyzed into 1 assay endpoint. This assay endpoint, APR_HepG2_CellLoss_24hr, was analyzed with bidirectional fitting relative to DMSO as the negative control and baseline of activity. Using a type of viability reporter, measures of all nuclear dna for gain or loss-of-signal activity can be used to understand the viability at the cellular-level. Furthermore, this assay endpoint can be referred to as a secondary readout, because this assay has produced multiple assay endpoints where this one serves a viability function. To generalize the intended target to other relatable targets, this assay endpoint is annotated to the cell cycle intended target family, where the subfamily is proliferation.
Cells were treated with dimethyl sulfoxide (DMSO) as a solvent control at a final concentration of 0.5% v/v or with compounds in DMSO with a resulting final DMSO concentration of 0.5% v/v. Compound treatment was done at concentrations of 0.39, 0.78, 1.56, 3.12, 6.24, 12.5, 25, 50, 100, and 200 uM in duplicate on each plate. Cells were treated with compounds for 1, 24, or 72 hr. Carbonyl […] m-chloro-phenylhydrazone (CCCP) and taxol were used as positive controls for mitochondrial function and cytoskeletal stability, respectively; DMSO served as the negative control for this experiment. Cells were fixed by the direct addition of 50 uL formaldehyde in Hank's Balanced Salt Solution (HBSS) to a final concentration of 3.7%. After incubation in the fixation medium for 30 min at room temperature (293-298 K), cells were rinsed twice with HBSS and treated with cell permeabilization buffer (16 uL of 0.5% Triton X-100) for 10 min at room temperature (293-298 K) before labeling. For mitochondrial membrane potential and mitochondrial measurements, pre-fixed cells were incubated with 50 uL of MitoTracker Red CMXRos (Invitrogen) at a concentration of 250 nM for 30 min before fixation. In the remaining cases, post-fixed cells were labeled by incubation with a multiplexed mixture of primary antibodies in HBSS for 60 min at room temperature (293-298 K) to detect immunoreactivity of c-Jun (1:500), phospho-histone H3 (1:100), phospho-histone H2A.x (1:200), p53 (1:400), alpha-tubulin (1:200) and Hoechst 33342 (2 ug/mL). Cells were labeled for multiplexed imaging on two separate plates: a) Hoechst 33342, MitoTracker Red, phospho-histone H3, and alpha-tubulin, and b) Hoechst 33342, phospho-histone H2A.x, and c-Jun. A final rinse with HBSS (50 uL) was performed before analysis. The primary and secondary antibodies for the proteins were phospho-histone H3 (rabbit anti-phospho-histone H3 and FITC-donkey anti-rabbit IgG), phospho-histone H2A.x (mouse anti-phospho-histone H2A.x and FITC-donkey anti-mouse IgG), c-Jun (rabbit anti-phospho-c-Jun and Cy3-donkey anti-rabbit IgG), p53 (sheep anti-p53 and Cy5-donkey anti-sheep IgG), alpha-tubulin (mouse anti-alpha-tubulin and Cy5-donkey anti-mouse IgG). These antibodies are available as the CellCiphr HepG2 assay kit (Millipore).Digital images of each well were captured using a Cellomics ArrayScan VTI (Thermo Scientific Cellomics) (0.8 NA objective, 0.63x optical coupler, and XF-93 filter set) at 20x magnification. The images were acquired using the autofocus feature of the ArrayScan instrument, which entails the following steps. First, the camera focuses on channel 1 (Hoechst 33342), where nuclei are identified. Second, a Z offset of 1 um is used for capturing mitochondria (MitoTracker Red). […]
For `CC(C)(C)C(O)C(Oc1ccc(Cl)cc1)n1cncn1` (stereo not given), the compound was called inactive. As to `CCS(=O)(=O)c1cccnc1S(=O)(=O)NC(=O)Nc1nc(OC)cc(OC)n1`, the compound was classed as inactive.

Take `Cc1cc(C)nc(NC(=O)NS(=O)(=O)c2ccccc2C(=O)OC2COC2)n1`: the outcome was inactive.

For the compound `CCC(C)(NC(=O)c1cc(Cl)c(C)c(Cl)c1)C(=O)CCl` (stereo not given), the AC50 is 32.3 µM (active). Take `CCc1ccc(C(=O)NN(C(=O)c2cc(C)cc(C)c2)C(C)(C)C)cc1`: the compound was classed as inactive. The same measure, in the same setting: the entry for `CC1(C)C(C=C(Cl)Cl)C1C(=O)OC(C#N)c1ccc(F)c(Oc2ccccc2)c1` (stereo not given) is “inactive”.

With `O=[N+]([O-])/N=C1\NCCN1Cc1ccc(Cl)nc1`, the outcome was inactive. Regarding `O=C(O)CCCOc1ccc(Cl)cc1Cl`, the compound was classed as inactive.

With `COc1nn(CSP(=S)(OC)OC)c(=O)s1`, the call was inactive.

Consider `O=C1c2ccccc2C(=O)N1SC(Cl)(Cl)Cl`, for which the compound was classed as inactive. Turning to `O=C(O)C(F)(F)C(F)(F)C(F)(F)C(F)(F)C(F)(F)C(F)(F)C(F)(F)F`, the call was inactive. `CC(C)N(C(=O)COc1nnc(C(F)(F)F)s1)c1ccc(F)cc1`: the half-maximal activity concentration (AC50) was 115 µM (active). Turning to `O=[N+]([O-])c1c(Cl)c(Cl)c(Cl)c(Cl)c1Cl`, the call was inactive. As for `O=S(=O)(O)C(F)(F)C(F)(F)C(F)(F)C(F)(F)C(F)(F)C(F)(F)C(F)(F)C(F)(F)F`, the AC50 was 122 µM (active) [middle of 5 runs]. As to `CC(C)(C)C(O)/C(=C\c1ccc(Cl)cc1Cl)n1cncn1` (stereo not given), the call was inactive. Turning to `COP(=O)(OC)OC=C(Cl)Cl`, the half-maximal activity concentration (AC50) is 58.9 µM (active). Consider `Cc1[nH]c(=O)n(C(C)(C)C)c(=O)c1Cl`, for which the result was inactive.

With `CC1(c2ccc(Oc3ccccc3)cc2)OC(=O)N(Nc2ccccc2)C1=O` (stereo not given), the AC50 was 120 µM (active). Regarding `O=C(O)COc1ccc(Cl)cc1Cl`, the outcome was inactive. For the compound `Oc1ccc(Cl)cc1Cc1ccccc1`, the compound was called inactive and the concentration at half-maximal activity (AC50) is 77.3 µM (active) [middle of 6 runs]. For `CNC(=O)/C=C(\C)OP(=O)(OC)OC`, the result was inactive. For `CCC(C)(C)C(=O)OC1=C(c2ccc(Cl)cc2Cl)C(=O)OC12CCCCC2`, the half-maximal activity concentration (AC50) was 137 µM (active). Take `COC(=O)c1ccccc1S(=O)(=O)NC(=O)N(C)c1nc(C)nc(OC)n1`: the result was inactive. Consider `CNC(=O)Oc1cccc(N=CN(C)C)c1`, for which the AC50 is 78.6 µM (active). The same measure, in the same setting: the figure for `CCCN(CCOc1c(Cl)cc(Cl)cc1Cl)C(=O)n1ccnc1` is 103 µM (active). Turning to `COP(=S)(OC)Oc1ccc(SC)c(C)c1`, the compound was classed as inactive.

Regarding `CCCN(CCC)c1c([N+](=O)[O-])cc(C(F)(F)F)cc1[N+](=O)[O-]`, the result was inactive. On the same count and under the same terms, then `[2H]C1([2H])[n+]2ccccc2-c2cccc[n+]2C1([2H])[2H]`, with “inactive”; and `COc1cc(OC)nc(NC(=O)NS(=O)(=O)c2cc(NC=O)ccc2C(=O)N(C)C)n1`, with “inactive”; and `CCN(CC)C(=O)SCc1ccc(Cl)cc1`, with “inactive”. The same measure, in the same setting: the entry for `C#CCN1C(=O)COc2cc(F)c(N3C(=O)C4=C(CCCC4)C3=O)cc21` is “inactive”; for `CC(C)OC(=O)Nc1cccc(Cl)c1` it is “inactive”.

Take `COC(=O)c1ccccc1CS(=O)(=O)NC(=O)Nc1nc(OC)cc(OC)n1`: the compound was called inactive. On the same count and under the same terms, the entry for `COP(=S)(OC)Oc1ccc([N+](=O)[O-])cc1` is “inactive”; for `COC(=O)c1ccccc1S(=O)(=O)NC(=O)Nc1nc(C)nc(OC)n1` it is “inactive”. As for `O=S1OCC2C(CO1)C1(Cl)C(Cl)=C(Cl)C2(Cl)C1(Cl)Cl` (stereo not given), the compound was classed as inactive.

With `CCOC1Oc2ccc(OS(C)(=O)=O)cc2C1(C)C` (stereo not given), the compound was called inactive.

As for `O=C(NC(=O)c1c(F)cccc1F)Nc1ccc(OC(F)(F)C(F)OC(F)(F)F)c(Cl)c1` (stereo not given), the compound was called inactive. On the same count and under the same terms, then `OCCOc1ccccc1`, with “inactive”.

What is called AC50 is the concentration giving half of the maximal activity seen.
